Measurements published in PubChem BioAssay (EPA / NIEHS).
Calls of active or inactive are those of the source. The calls were made as follows: active = hit-call score of the fitted dose curve at least 0.9, where 1 is the maximum; inactive = score below 0.9.

Columns and labels:
[1] = biological target: Transcription factor E2F1 (Homo sapiens) (UniProt Q01094); assay: ATG_E2F_CIS: Attagene CIS-FACTORIAL HepG2 Assay for human E2F Transcription Factor 1 (AID 2282935); details: HepG2 Attagene cis-reporter, E2F reporter RNA transcripts; actives raise or lower the signal
Method in brief: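 In this cis-factorial format, endogenous factor activity drives transfected reporters in HepG2; transcripts collected at 24 h are quantified by fluorescence after RT-PCR and capillary separation.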

[2] = ATG_E_Box_CIS: Attagene CIS-FACTORIAL HepG2 Assay for human Enhancer Box (E-box) (AID 2282936); details: HepG2 E-box cis-reporter transcription, actives raise or lower the signal
Method in brief: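 Measured 24 h post-dosing in HepG2 cells transfected with multiple cis-regulated reporter units, signal being reporter mRNA induction detected by fluorescent RT-PCR with capillary electrophoresis; gain or loss fitted against DMSO.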

[3] = ATG_M_61_CIS: Attagene CIS-FACTORIAL HepG2 Assay for M61 Transcription Factor (Internal Marker) (AID 2282937); details: HepG2 Attagene CIS-FACTORIAL M61 internal marker reporter; actives raise or lower the signal
Method in brief: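 Human liver HepG2, transient MRTU transfection (cis promoter elements), 24 h compound. Total RNA → oligo(dT) RT → PCR → FAM label → HpaI → CE. Internal background marker; bidirectional fitting, DMSO = baseline.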

[4] = ATG_EGR_CIS: Attagene CIS-FACTORIAL HepG2 Assay for human Early Growth Response 1 (EGR1) (AID 2282938); details: HepG2 Attagene CIS-FACTORIAL EGR reporter mRNA; actives raise or lower the signal
Method in brief: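 Transient transfection of human HepG2 with multiple cis-regulated reporter units, chemical exposure 24 h, total RNA isolated. Reverse transcription, PCR, fluorescent labelling and capillary electrophoresis quantify reporter transcripts; activity fitted bidirectionally against DMSO.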

[5] = ATG_ERE_CIS: Attagene CIS-FACTORIAL HepG2 Assay for Estrogen Response Element (ERE) (AID 2282940); details: HepG2 ERE cis-reporter, Attagene RNA transcript; actives raise or lower the signal
Method in brief: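 After a 24 h chemical treatment, RNA from reporter-transfected HepG2 cells is reverse-transcribed, PCR-amplified and fluorescently labelled. Fragments separated by capillary electrophoresis give reporter signal; DMSO serves as negative control.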

[6] = ATG_Ets_CIS: Attagene CIS-FACTORIAL HepG2 Assay for human Erythroblast Transformation Specific (ETS) (AID 2282941); details: HepG2 ETS cis-reporter transcription, actives raise or lower the signal
Method in brief: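 Cis-regulated reporter mRNA induction in HepG2 (transient transfection), 24 h exposure, RT-PCR plus capillary electrophoresis detection; DMSO serves as negative control and baseline.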

[7] = ATG_FoxO_CIS: Attagene CIS-FACTORIAL HepG2 Assay for human Forkhead box O (FoxO) (AID 2282943); details: HepG2 Attagene cis-reporter, FoxO element, mRNA; actives raise or lower the signal
Method in brief: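 24 h chemical exposure, HepG2 with transient cis-MRTU transfection. RNA extraction, oligo(dT) RT, reporter-specific PCR, primer-extension labelling, HpaI digestion, CE fragment analysis; bidirectional fit, DMSO baseline.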

[8] = ATG_GATA_CIS: Attagene CIS-FACTORIAL HepG2 Assay for human GATA Binding Protein (AID 2282944); details: HepG2 GATA cis-element reporter, Attagene multiplex mRNA; actives raise or lower the signal
Method in brief: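 Cells: HepG2, transiently transfected with cis-regulated reporter transcription units. Exposure: 24 h. Detection: RT-PCR plus capillary electrophoresis of FAM-labeled fragments. Analysis: bidirectional, DMSO as baseline.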

[9] = ATG_GLI_CIS: Attagene CIS-FACTORIAL HepG2 Assay for human Zinc Finger Protein GLI1 (AID 2282945); details: HepG2, Attagene cis-factorial reporter mRNA, GLI element; actives raise or lower the signal
Method in brief: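 HepG2 cells transiently transfected with cis-promoter multiplexed reporter units report endogenous transcription factor activity. After 24 h chemical exposure, reporter mRNA was quantified by RT-PCR, 6-FAM labelling, HpaI digestion and capillary electrophoresis, with bidirectional fitting against DMSO.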

[10] = ATG_GRE_CIS: Attagene CIS-FACTORIAL HepG2 Assay for human Glucocorticoid Response Elements (GRE) (AID 2282947); details: HepG2 GRE cis-reporter, Attagene multiplex mRNA; actives raise or lower the signal
Method in brief: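 HepG2, transient cis-reporter transfection, 24 h. Reporter mRNA: RT-PCR then CE, fluorescence. Fit both directions vs DMSO.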

[11] = ATG_M_06_CIS: Attagene CIS-FACTORIAL HepG2 Assay for M06 Transcription Factor (Internal Marker) (AID 2282950); details: HepG2 Attagene CIS-FACTORIAL M06 internal marker reporter; actives raise or lower the signal
Method in brief: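 Measured 24 h post-dosing in transiently transfected HepG2 cells, this internal-marker endpoint reports reporter mRNA via RT-PCR with fluorescent primer extension and capillary electrophoresis. DMSO served as negative control and baseline for bidirectional fitting.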

[12] = biological target: Hypoxia-inducible factor 1-alpha (Homo sapiens) (UniProt Q16665); assay: ATG_HIF1a_CIS: Attagene CIS-FACTORIAL HepG2 Assay for human Hypoxia Inducible Factor 1 (HIF1A) (AID 2282951); details: HepG2 Attagene cis-factorial HIF1a reporter transcription; actives raise or lower the signal
Method in brief: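 Transient MRTU transfection of human HepG2 liver cells, 24 h compound treatment, then total RNA isolation, oligo(dT) reverse transcription, PCR amplification, fluorescent labelling and capillary electrophoresis of reporter fragments. Gain or loss relative to DMSO.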

[13] = biological target: Hepatocyte nuclear factor 6 (Homo sapiens) (UniProt Q9UBC0); assay: ATG_HNF6_CIS: Attagene CIS-FACTORIAL HepG2 Assay for human Hepatocyte Nuclear Factor 6 (HNF6) (AID 2282952); details: HepG2 Attagene cis-factorial HNF6 reporter transcription; actives raise or lower the signal
Method in brief: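 First, HepG2 cells were transfected with the multiplexed cis reporter library and dosed with chemical for 24 h. Next, RNA was reverse-transcribed, PCR-amplified and fluorescently labelled. Finally, HpaI-digested fragments were read by capillary electrophoresis.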

[14] = biological target: Heat shock factor protein 1 (Homo sapiens) (UniProt Q00613); assay: ATG_HSE_CIS: Attagene CIS-FACTORIAL HepG2 Assay for human Heat Shock Transcription Factor 1 (HSE) (AID 2282953); details: HepG2 HSE cis-reporter, Attagene RNA transcription; actives raise or lower the signal
Method in brief: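 Reporter mRNA induction in HepG2 is measured 24 h after dosing, using transiently transfected multiplexed cis-regulated reporter units. Signal comes from capillary electrophoresis of labelled RT-PCR products, with DMSO as negative control.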

[15] = ATG_MRE_CIS: Attagene CIS-FACTORIAL HepG2 Assay for human Metal Responsive Element (MRE) (AID 2282954); details: HepG2 MRE cis-reporter transcription, Attagene multiplex; actives raise or lower the signal
Method in brief: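 Readout: capillary electrophoresis of 6-FAM-labelled, HpaI-digested RT-PCR reporter products. System: HepG2 cells carrying transient multiplexed cis reporters, dosed 24 h. Analysis: bidirectional fit, DMSO baseline.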

[16] = ATG_M_19_CIS: Attagene CIS-FACTORIAL HepG2 Assay for M19 Transcription Factor (Internal Marker) (AID 2282939); details: HepG2 Attagene CIS-FACTORIAL M19 internal marker reporter; actives raise or lower the signal
Method in brief: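 HepG2, MRTU transient transfection, 24 h dosing. Total RNA → RT-PCR → 6-FAM primer extension → HpaI digest → CE fluorescence. Bidirectional curve fit, DMSO negative control.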

[17] = ATG_M_32_CIS: Attagene CIS-FACTORIAL HepG2 Assay for M32 Transcription Factor (Internal Marker) (AID 2282949); details: HepG2 Attagene cis-factorial M32 reporter, mRNA; actives raise or lower the signal;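 also: background control marker of the multiplexed CIS panel rather than a real target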
Method in brief: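 Transient MRTU transfection of HepG2; 24 h compound treatment; TriZol RNA, oligo(dT) RT, reporter PCR, 6-FAM primer extension, HpaI cut, CE. Gain/loss of signal vs DMSO.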

[18] = biological target: Bile acid receptor (Homo sapiens) (UniProt Q96RI1); assay: ATG_IR1_CIS: Attagene CIS-FACTORIAL HepG2 Assay for human Nuclear Receptor Subfamily 1 Group H Member 4 (NR1H4), IR1 submotif (AID 2282946); details: IR1 reporter transcription, actives raise or lower the signal
Method in brief: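 Readout: reporter transcript levels by RT-PCR with fluorescent capillary electrophoresis, from HepG2 cells transiently transfected with multiplexed cis-regulated reporters and dosed 24 h. Gain- or loss-of-signal fitted versus DMSO negative control.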

[19] = ATG_ISRE_CIS: Attagene CIS-FACTORIAL HepG2 Assay for human Interferon Regulatory Factor 1 (IRF1) binding to an Interferon-Stimulated Response Element (ISRE) (AID 2282948); details: HepG2 ISRE cis-reporter (Attagene), mRNA transcription readout; actives raise or lower the signal
Method in brief: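 Multiplexed mRNA reporter readout in human liver HepG2 cells: cis-element-driven reporters transfected, compound added for 24 h, transcripts amplified, fluorescently labelled and sized by capillary electrophoresis; curve fitting bidirectional against DMSO.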

[20] = biological target: Hepatocyte nuclear factor 3-beta (Homo sapiens) (UniProt Q9Y261); assay: ATG_FoxA2_CIS: Attagene CIS-FACTORIAL HepG2 Assay for human Forkhead box A2 (FOXA2) (AID 2282942); details: HepG2 cis-reporter transcription factor activity, 24 h; actives raise or lower the signal
Method in brief: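 Transient MRTU transfection of HepG2 liver cells; 24 h treatment; total RNA → oligo(dT) RT → PCR → FAM primer extension → HpaI cut → CE. Bidirectional fit vs DMSO.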

Measured: AC50

Transcription factor E2F1 (Homo sapiens), sequence (Q01094 whole entry, looked up): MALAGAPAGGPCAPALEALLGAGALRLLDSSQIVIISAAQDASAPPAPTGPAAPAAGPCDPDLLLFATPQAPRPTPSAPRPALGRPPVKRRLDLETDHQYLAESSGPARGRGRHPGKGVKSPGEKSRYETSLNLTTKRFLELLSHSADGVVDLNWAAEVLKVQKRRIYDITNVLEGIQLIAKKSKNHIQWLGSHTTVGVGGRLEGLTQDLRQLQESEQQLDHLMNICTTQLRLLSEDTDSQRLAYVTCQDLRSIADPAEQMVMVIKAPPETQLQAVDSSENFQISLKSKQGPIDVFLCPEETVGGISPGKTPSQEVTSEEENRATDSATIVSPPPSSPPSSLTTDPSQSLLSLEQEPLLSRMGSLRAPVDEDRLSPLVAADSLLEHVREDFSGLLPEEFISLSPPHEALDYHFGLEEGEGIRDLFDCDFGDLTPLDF
Hypoxia-inducible factor 1-alpha (Homo sapiens), sequence (Q16665 whole entry, looked up, the tested form may be a part): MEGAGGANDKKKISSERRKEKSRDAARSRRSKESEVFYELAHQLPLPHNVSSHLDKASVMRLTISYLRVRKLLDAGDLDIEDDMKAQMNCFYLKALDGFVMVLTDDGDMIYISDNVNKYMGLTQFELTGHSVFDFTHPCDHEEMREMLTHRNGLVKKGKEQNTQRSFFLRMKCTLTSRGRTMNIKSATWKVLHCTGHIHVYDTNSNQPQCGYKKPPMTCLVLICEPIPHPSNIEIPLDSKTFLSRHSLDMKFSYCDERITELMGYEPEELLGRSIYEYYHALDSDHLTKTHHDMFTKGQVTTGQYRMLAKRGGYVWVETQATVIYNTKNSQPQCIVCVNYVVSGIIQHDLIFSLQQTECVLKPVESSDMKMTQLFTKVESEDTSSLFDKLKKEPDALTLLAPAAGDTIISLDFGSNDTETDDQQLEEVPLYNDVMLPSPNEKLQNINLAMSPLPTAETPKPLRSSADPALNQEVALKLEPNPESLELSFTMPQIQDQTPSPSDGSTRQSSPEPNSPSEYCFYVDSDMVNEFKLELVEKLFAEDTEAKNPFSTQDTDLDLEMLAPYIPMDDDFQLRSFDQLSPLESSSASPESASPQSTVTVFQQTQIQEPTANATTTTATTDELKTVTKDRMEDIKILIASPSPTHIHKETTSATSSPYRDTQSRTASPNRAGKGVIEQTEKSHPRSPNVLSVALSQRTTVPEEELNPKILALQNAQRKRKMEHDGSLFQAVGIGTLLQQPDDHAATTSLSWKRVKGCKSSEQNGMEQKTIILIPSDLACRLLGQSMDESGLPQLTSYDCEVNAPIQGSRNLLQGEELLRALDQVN
Hepatocyte nuclear factor 6 (Homo sapiens), sequence (Q9UBC0 whole entry, looked up, the tested form may be a part): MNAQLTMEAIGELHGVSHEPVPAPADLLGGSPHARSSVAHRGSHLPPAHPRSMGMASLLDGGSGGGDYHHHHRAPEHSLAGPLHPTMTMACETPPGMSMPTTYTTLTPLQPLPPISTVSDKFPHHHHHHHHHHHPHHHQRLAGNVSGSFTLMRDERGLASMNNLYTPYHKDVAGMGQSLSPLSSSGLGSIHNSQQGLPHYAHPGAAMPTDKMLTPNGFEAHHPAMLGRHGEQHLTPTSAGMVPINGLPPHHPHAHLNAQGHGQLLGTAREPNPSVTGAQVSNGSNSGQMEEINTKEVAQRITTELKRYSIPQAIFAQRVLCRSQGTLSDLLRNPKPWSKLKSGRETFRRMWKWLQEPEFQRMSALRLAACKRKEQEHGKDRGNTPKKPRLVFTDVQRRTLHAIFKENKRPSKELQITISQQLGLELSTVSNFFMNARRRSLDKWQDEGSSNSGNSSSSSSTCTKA
Heat shock factor protein 1 (Homo sapiens), sequence (Q00613 whole entry, looked up): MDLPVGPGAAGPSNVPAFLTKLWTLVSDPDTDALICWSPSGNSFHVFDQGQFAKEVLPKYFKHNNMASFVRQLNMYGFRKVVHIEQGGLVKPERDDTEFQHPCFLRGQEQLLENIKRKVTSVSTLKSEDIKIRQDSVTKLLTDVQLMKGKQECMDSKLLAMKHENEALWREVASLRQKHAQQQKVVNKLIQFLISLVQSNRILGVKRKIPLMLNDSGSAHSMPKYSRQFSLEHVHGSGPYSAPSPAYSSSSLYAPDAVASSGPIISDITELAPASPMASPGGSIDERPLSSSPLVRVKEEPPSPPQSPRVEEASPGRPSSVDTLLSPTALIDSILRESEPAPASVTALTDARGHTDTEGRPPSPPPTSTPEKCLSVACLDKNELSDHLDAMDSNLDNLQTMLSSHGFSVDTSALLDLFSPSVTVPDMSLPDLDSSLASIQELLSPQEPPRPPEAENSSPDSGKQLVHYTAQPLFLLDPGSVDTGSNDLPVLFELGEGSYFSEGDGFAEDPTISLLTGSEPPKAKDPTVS
Hepatocyte nuclear factor 3-beta (Homo sapiens), sequence (Q9Y261 whole entry, looked up): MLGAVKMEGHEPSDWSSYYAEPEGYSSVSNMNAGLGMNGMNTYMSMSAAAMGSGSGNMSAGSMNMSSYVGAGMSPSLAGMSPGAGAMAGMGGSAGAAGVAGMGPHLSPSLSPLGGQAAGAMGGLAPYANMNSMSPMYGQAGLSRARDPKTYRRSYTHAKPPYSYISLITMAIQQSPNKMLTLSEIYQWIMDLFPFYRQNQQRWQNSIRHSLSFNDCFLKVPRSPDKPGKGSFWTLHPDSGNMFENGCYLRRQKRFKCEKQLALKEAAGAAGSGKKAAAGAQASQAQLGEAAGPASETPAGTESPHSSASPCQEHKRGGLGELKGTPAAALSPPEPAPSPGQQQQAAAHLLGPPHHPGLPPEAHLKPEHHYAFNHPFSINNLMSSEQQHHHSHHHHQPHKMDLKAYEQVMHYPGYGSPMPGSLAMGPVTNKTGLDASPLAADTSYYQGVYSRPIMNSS
Bile acid receptor (Homo sapiens), sequence (Q96RI1 whole entry, looked up): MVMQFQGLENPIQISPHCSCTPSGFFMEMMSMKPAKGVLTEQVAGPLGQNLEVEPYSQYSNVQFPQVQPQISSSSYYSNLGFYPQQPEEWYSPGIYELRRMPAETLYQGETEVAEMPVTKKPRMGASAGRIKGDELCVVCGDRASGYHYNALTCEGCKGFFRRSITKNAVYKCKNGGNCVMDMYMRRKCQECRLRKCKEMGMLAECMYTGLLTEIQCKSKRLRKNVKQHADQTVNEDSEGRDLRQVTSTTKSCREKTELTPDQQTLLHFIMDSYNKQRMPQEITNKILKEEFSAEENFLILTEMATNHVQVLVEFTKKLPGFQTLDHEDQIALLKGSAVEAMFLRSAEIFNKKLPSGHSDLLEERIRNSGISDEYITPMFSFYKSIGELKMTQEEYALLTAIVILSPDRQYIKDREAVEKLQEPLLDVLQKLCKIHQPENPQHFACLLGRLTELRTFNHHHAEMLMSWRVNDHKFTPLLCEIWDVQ

CCOC(=O)CC(O)(CC(=O)OCC)C(=O)OCC
not listed: [16] | [17] | [18] | [19] | [20]
inactive: all other assays above

CCCCOCCO
active: [5] 134 µM
not listed: [10] | [18] | [19] | [20]
inactive: all other assays above

O=C(/C=C/c1ccc(O)cc1)CC(=O)/C=C/c1ccc(O)cc1
active: [2] 26.7 µM | [4] 11.5 µM | [18] 29 µM | [19] 8.84 µM | [14] 20.3 µM | [15] 10.8 µM
not listed: [16] | [17] | [20]
inactive: all other assays above

C#C[C@]1(O)CC[C@H]2[C@@H]3CCC4=CC(=O)CC[C@@H]4[C@H]3CC[C@@]21C
not listed: [5] | [12] | [13] | [17] | [18] | [19] | [20]
inactive: all other assays above

O=C(OCCOCCOC(=O)c1ccccc1)c1ccccc1
not listed: [16] | [17] | [18] | [19]
inactive: all other assays above

CC(C)(C)CC(C)(C)c1ccc(O)c(-n2nc3ccccc3n2)c1
not listed: [10] | [16] | [19]
inactive: all other assays above

c1ccc2c(c1)ccc1ccccc12
active: [12] 26.9 µM
not listed: [10] | [18] | [19] | [20]
inactive: all other assays above

CCc1nn(C2CCCCC2)c2cc(C3(C#N)CCC(C(=O)O)CC3)ccc12 (centres undefined)
active: [5] 2.31 µM | [12] 100 µM | [15] 100 µM
not listed: [16] | [17] | [18] | [19] | [20]
inactive: all other assays above

COCC(C)O (centres undefined)
not listed: [10] | [14] | [16] | [17] | [18] | [20]
inactive: all other assays above
